The results in this text go back to article PMC7862700, “An all-to-all approach to the identification of sequence-specific readers for epigenetic DNA modifications on cytosine”.

Holding throughout (test): DAPPL (digital affinity profiling via proximity ligation, sequencing); 10 mM Tris-HCl pH 7.5, 50 mM NaCl, 1 mM DTT, 4% glycerol, room temperature, 30 min; GST-TFs on glutathione beads, 16-mer random dsDNA library, 0.1% formaldehyde crosslink after washing; high values mean tight binding
One assay addresses T1, FEV (Homo sapiens, UniProt Q99581 1-238).
T1 sequence: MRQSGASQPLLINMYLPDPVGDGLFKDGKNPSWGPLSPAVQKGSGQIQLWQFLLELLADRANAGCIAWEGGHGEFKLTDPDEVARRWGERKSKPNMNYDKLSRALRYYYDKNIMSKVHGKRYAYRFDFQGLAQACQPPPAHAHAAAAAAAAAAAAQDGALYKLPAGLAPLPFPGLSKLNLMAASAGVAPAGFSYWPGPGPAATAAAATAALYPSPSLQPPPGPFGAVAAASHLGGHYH
The conditions noted are these: protein: recombinant; tags: N-terminal GST; dsDNA, one strand shown. Put shortly:
(§1)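 After expression in yeast as GST fusions, human transcription factors were bound to glutathione beads, DNA-barcoded and mixed with a tag-only sample. The pools were incubated with 200 nmole of a 16-mer random double-stranded DNA library in Tris/NaCl/DTT/glycerol buffer (30 min, room temperature), washed and crosslinked with 0.1% formaldehyde. Proximity ligation with BsaI/T4 ligase ran for 1 h at 37 °C, before PCR amplification and sequencing on an Illumina NextSeq500. Binding signal is a hexamer's read frequency for a factor divided by its frequency for the tag-only sample.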

The target of a further assay is ETV5 (Homo sapiens, UniProt P41161 1-510). The conditions noted are these: protein: recombinant; tags: N-terminal GST; dsDNA, one strand shown. Put shortly: as §1
For a further assay, the target named is HSF1 (Homo sapiens, UniProt Q00613 1-529). The conditions noted are these: protein: recombinant; tags: N-terminal GST; chain copies: 3; dsDNA, one strand shown. Put shortly: as §1
For a further assay, the target named is T2, SPIC (Homo sapiens, UniProt Q8N5J4 1-248).
T2 sequence: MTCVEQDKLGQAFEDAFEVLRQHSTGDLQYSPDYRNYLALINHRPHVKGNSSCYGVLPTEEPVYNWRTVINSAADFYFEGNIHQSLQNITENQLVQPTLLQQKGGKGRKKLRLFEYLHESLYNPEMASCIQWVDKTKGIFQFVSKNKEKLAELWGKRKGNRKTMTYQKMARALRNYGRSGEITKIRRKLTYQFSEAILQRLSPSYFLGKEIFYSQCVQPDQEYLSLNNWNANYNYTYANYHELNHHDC
The conditions noted are these: protein: recombinant; tags: N-terminal GST; dsDNA, one strand shown. Put shortly: as §1

Another assay concerns the target ELF4 (Homo sapiens, UniProt Q99607 1-663). The conditions noted are these: protein: recombinant; tags: N-terminal GST; dsDNA, one strand shown. The procedure, abridged:
as §1

The next assay concerns the target T3, ELK4 (Homo sapiens, UniProt P28324-2 1-405).
T3 sequence: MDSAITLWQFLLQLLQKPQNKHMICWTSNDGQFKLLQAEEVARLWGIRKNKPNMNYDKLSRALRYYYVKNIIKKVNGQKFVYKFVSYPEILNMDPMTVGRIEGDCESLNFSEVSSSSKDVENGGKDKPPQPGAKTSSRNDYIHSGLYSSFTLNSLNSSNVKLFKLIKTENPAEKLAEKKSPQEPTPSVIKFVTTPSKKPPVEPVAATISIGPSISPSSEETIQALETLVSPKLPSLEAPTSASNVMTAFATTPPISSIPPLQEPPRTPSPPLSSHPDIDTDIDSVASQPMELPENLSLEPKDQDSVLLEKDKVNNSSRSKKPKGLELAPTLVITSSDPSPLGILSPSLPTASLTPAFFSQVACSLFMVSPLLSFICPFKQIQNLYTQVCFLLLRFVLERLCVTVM
The settings on record: protein: recombinant; tags: N-terminal GST; dsDNA, one strand shown. Put shortly:
as §1

For another assay, the target named is T4, ETV2 (Homo sapiens, UniProt O00321 1-342).
T4 sequence: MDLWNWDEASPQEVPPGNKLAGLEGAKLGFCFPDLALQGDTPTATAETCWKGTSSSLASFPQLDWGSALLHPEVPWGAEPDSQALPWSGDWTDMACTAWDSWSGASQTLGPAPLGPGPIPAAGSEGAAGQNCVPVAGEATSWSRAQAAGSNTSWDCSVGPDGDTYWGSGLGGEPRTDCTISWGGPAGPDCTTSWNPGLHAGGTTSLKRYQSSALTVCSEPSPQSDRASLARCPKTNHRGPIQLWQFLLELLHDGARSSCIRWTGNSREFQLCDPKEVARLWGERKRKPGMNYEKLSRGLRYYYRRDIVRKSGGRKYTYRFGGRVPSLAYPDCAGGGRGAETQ
The settings on record: protein: recombinant; tags: N-terminal GST; dsDNA, one strand shown. Put shortly: as §1

The target in a further assay is T5, ELF3 (Homo sapiens, UniProt P78545 1-371).
T5 sequence: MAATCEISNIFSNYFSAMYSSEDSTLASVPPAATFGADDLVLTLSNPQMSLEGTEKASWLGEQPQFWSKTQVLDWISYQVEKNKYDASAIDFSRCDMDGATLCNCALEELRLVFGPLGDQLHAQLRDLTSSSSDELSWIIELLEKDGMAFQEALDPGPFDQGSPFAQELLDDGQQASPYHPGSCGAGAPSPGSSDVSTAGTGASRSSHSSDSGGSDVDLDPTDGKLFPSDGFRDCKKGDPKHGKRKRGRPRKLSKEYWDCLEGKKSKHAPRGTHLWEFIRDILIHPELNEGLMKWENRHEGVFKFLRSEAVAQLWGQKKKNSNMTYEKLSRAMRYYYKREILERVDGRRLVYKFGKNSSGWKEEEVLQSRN
The settings on record: protein: recombinant; tags: N-terminal GST; dsDNA, one strand shown. Put shortly:
as §1

The target in a further assay is CRX (Homo sapiens, UniProt O43186 1-299). The settings on record: protein: recombinant; tags: N-terminal GST; dsDNA, one strand shown. Put shortly:
as §1

The target of the next assay is ETV1 (Homo sapiens, UniProt P50549 1-477). The settings on record: protein: recombinant; tags: N-terminal GST; dsDNA, one strand shown. The procedure, abridged: as §1
Another assay concerns the target T6, ERF (Homo sapiens, UniProt P50548 1-548).
T6 sequence: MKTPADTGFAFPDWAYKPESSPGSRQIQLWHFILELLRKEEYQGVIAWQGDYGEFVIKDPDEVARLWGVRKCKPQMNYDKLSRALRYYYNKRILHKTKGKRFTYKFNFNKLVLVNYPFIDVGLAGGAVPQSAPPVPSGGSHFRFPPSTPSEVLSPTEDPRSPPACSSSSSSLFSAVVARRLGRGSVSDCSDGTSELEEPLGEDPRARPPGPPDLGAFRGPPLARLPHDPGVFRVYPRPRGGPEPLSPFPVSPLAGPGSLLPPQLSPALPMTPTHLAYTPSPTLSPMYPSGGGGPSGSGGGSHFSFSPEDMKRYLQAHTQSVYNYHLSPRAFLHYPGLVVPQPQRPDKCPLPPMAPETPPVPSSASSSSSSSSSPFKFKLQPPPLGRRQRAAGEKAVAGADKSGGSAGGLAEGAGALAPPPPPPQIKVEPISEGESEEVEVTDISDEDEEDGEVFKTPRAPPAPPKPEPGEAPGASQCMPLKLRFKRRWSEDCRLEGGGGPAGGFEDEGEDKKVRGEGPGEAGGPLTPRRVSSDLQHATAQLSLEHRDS
The conditions noted are these: protein: recombinant; tags: N-terminal GST; dsDNA, one strand shown. The procedure, abridged:
as §1

Another assay deals with T7, ETV3L (Homo sapiens, UniProt Q6ZN32 1-361).
T7 sequence: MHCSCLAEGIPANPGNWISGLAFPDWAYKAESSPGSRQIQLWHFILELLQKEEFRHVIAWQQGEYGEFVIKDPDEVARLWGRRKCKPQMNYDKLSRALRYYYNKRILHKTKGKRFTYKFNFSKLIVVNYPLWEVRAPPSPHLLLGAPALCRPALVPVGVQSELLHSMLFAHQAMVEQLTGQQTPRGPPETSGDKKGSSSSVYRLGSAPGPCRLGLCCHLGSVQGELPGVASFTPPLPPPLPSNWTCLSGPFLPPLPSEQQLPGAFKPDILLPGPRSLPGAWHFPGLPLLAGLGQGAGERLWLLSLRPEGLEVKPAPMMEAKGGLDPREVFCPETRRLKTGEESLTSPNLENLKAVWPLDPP
The settings on record: protein: recombinant; tags: N-terminal GST; dsDNA, one strand shown. The procedure, abridged: as §1

For another assay, the target named is T8, ETS2 (Homo sapiens, UniProt P15036 1-469).
T8 sequence: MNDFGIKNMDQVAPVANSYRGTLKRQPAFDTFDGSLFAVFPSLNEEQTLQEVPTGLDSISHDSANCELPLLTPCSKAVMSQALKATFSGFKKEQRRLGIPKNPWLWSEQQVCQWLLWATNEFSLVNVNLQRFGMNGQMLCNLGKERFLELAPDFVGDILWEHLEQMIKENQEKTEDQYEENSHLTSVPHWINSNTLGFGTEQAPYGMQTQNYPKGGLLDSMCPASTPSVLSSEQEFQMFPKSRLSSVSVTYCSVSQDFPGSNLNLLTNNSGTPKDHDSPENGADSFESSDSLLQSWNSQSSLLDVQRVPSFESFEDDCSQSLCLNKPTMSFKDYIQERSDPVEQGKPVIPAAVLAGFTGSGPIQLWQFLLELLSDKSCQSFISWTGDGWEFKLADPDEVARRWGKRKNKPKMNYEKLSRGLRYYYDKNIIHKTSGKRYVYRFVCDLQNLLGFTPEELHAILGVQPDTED
The settings on record: protein: recombinant; tags: N-terminal GST; dsDNA, one strand shown. The procedure, abridged: as §1

Another assay has as its target T9, SPDEF (Homo sapiens, UniProt O95238 1-335).
T9 sequence: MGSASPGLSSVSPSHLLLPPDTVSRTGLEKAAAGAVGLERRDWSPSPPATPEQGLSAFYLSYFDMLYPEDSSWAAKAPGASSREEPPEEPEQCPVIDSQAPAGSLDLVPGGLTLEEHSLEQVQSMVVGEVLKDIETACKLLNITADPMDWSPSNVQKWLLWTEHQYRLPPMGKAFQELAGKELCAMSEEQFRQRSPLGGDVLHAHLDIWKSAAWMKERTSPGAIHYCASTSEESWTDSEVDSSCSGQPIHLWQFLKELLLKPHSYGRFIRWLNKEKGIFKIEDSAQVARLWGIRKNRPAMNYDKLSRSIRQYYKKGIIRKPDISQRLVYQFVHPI
The settings on record: protein: recombinant; tags: N-terminal GST; dsDNA, one strand shown. Put shortly:
as §1

The target in a further assay is T10, ETV7 (Homo sapiens, UniProt Q9Y603 1-341).
T10 sequence: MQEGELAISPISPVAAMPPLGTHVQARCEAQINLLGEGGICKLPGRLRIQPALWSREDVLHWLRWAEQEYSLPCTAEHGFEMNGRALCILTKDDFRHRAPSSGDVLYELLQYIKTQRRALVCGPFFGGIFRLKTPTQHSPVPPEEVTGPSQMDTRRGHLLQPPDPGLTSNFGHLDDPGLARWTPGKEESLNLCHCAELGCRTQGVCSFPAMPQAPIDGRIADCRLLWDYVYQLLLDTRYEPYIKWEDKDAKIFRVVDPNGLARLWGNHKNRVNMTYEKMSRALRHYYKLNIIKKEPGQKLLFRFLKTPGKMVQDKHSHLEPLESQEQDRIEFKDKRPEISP
The conditions noted are these: protein: recombinant; tags: N-terminal GST; dsDNA, one strand shown. The procedure, abridged:
as §1

A further assay addresses T11, ELF5 (Homo sapiens, UniProt Q9UKW6-2 1-255).
T11 sequence: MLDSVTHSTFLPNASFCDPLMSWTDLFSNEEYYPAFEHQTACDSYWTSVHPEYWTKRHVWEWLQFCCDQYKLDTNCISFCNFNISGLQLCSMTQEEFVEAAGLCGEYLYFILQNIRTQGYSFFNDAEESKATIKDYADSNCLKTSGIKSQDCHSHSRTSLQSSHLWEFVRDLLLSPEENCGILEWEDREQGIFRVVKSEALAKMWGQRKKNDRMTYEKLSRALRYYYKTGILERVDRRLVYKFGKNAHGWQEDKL
The conditions noted are these: protein: recombinant; tags: N-terminal GST; dsDNA, one strand shown. The procedure, abridged: as §1

In the next assay the target is T12, ETV3 (Homo sapiens, UniProt P41162-2 1-143).
T12 sequence: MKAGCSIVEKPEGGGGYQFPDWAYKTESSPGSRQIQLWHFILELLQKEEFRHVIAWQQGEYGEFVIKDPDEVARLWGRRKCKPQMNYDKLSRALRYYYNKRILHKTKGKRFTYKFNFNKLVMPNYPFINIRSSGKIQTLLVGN
The conditions noted are these: protein: recombinant; tags: N-terminal GST; dsDNA, one strand shown. The procedure, abridged:
as §1

For a further assay, the target named is ETV6 (Homo sapiens, UniProt P41212 1-452). The conditions noted are these: protein: recombinant; tags: N-terminal GST; dsDNA, one strand shown. Put shortly: as §1
Chain of ETV6 (P41212 whole entry): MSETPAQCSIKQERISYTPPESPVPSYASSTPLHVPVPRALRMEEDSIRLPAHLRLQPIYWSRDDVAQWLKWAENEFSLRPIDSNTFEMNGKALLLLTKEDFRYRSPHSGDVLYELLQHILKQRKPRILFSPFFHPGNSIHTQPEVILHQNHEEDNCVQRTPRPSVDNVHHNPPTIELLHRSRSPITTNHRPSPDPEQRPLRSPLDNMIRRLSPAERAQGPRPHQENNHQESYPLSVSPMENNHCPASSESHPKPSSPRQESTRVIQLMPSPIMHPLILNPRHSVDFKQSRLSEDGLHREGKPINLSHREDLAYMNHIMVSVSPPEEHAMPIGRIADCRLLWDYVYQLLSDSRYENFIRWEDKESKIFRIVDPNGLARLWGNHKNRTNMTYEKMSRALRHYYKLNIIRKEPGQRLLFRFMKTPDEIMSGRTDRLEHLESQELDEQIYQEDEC

Chain of CRX (O43186 whole entry): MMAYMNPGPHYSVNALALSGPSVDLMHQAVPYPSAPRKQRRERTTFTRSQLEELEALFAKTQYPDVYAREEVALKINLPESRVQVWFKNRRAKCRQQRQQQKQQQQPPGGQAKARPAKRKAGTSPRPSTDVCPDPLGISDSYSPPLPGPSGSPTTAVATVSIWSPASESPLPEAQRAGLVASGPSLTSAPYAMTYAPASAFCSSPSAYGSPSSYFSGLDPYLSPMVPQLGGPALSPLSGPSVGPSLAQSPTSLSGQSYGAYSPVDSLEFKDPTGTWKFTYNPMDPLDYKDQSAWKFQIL
Chain of ETV1 (P50549 whole entry): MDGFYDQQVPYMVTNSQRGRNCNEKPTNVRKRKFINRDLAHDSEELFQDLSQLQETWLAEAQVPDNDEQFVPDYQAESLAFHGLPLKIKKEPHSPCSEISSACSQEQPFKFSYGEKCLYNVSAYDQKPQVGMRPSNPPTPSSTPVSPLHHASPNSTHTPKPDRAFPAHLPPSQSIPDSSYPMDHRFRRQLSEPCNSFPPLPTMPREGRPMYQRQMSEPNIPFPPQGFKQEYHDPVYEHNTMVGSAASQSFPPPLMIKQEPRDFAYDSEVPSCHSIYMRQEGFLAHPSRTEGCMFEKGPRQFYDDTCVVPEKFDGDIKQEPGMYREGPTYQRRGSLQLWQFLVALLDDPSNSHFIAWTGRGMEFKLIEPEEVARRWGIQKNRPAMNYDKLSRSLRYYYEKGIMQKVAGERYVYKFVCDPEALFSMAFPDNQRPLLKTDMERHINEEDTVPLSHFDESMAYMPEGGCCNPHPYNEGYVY
Chain of HSF1 (Q00613 whole entry): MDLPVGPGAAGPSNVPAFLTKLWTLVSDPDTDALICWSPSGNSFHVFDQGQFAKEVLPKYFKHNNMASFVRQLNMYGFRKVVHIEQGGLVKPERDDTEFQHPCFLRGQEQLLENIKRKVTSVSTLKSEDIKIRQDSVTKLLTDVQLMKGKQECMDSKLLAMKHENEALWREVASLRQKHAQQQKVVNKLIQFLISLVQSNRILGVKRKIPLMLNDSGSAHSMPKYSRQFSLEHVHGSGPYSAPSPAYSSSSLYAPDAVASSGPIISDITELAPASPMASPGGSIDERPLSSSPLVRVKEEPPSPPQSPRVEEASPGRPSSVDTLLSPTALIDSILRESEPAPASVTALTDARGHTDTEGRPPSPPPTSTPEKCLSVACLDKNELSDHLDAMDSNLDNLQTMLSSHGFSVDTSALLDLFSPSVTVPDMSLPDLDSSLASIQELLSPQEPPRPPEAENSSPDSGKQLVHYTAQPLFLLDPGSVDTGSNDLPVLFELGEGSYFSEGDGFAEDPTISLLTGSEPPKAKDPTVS
Chain of ELF4 (Q99607 whole entry): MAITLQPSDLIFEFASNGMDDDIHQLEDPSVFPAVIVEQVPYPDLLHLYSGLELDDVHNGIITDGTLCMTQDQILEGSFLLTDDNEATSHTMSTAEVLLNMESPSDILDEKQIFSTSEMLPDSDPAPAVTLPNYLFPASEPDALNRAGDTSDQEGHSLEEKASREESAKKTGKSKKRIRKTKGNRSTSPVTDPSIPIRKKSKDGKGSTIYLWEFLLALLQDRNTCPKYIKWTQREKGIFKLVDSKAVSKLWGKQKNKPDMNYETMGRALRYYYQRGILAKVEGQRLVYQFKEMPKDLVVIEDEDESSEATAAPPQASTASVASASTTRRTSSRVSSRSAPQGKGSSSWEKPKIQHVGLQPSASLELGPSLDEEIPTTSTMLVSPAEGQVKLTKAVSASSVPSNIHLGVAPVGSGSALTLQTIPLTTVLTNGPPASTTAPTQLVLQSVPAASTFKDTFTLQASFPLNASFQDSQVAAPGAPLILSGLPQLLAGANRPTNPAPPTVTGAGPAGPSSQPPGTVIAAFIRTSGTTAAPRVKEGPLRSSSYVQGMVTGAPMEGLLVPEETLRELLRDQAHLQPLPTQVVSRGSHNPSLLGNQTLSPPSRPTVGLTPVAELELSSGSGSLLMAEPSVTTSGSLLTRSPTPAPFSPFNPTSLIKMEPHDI
Chain of ETV5 (P41161 whole entry): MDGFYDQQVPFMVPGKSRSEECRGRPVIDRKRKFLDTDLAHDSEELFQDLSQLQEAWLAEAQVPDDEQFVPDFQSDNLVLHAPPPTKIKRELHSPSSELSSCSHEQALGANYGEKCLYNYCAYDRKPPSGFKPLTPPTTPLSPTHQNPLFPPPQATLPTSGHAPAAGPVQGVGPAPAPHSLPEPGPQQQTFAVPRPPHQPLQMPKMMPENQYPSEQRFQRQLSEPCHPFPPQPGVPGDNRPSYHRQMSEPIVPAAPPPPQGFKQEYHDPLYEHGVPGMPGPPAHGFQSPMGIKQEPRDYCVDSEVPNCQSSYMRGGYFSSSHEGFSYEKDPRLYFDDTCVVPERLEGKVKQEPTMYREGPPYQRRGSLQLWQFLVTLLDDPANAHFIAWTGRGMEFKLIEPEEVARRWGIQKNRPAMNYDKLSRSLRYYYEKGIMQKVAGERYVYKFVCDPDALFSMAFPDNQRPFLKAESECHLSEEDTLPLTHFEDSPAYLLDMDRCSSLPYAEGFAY

On to GCGACT, for which the binding signal with FEV was 1.31 fold enrichment (6-mer frequency, TF over GST control); with ETV5 it was 1.28 fold enrichment (6-mer frequency, TF over GST control); in the assay with HSF1, 1.11 fold enrichment (6-mer frequency, TF over GST control); with SPIC, 1.28 fold enrichment (6-mer frequency, TF over GST control); with ELF4, 1.13 fold enrichment (6-mer frequency, TF over GST control); in the assay with ELK4 it was 1.28 fold enrichment (6-mer frequency, TF over GST control). Also, the binding signal is 1.55 fold enrichment (6-mer frequency, TF over GST control) with ETV2; 1.05 fold enrichment (6-mer frequency, TF over GST control) in the assay with ELF3; 1.14 fold enrichment (6-mer frequency, TF over GST control) with CRX; 1.22 fold enrichment (6-mer frequency, TF over GST control) with ETV1; 1.43 fold enrichment (6-mer frequency, TF over GST control) with ERF; 1.17 fold enrichment (6-mer frequency, TF over GST control) in the assay with ETV3L. Besides, the binding signal in the assay with ETS2 is 1.15 fold enrichment (6-mer frequency, TF over GST control); with SPDEF it was 1.13 fold enrichment (6-mer frequency, TF over GST control); in the assay with ETV7, 1.14 fold enrichment (6-mer frequency, TF over GST control); with ELF5, 1.3 fold enrichment (6-mer frequency, TF over GST control); with ETV3, 1.14 fold enrichment (6-mer frequency, TF over GST control); with ETV6, 1.16 fold enrichment (6-mer frequency, TF over GST control).
